Only some compounds are listed: those with a hit (about 1.7% of all), similar ones and a draw of the others.
PABP1 MLLE inh: inhibitors of PABP1 MLLE–PAM2 peptide binding, primary screen, biochemical, fluorescence polarization, FITC-PAM2, GST-MLLE | inhibition, % at 20 µM | 0.36% of 360,000 active; in the data active = inhibition above about 35%, passing the limit was not always enough;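 note: plate controls were DMSO wells with GST-MLLE for no effect and wells lacking GST-MLLE protein for full effect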
PABP polyA inh: PABP poly(A) RNA binding inhibitors, primary screen, biochemical, fluorescence polarization, uHTS | calls only at 35 µM | 1% of 290,000 active | AID 2014, 2009;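 note: calls also rest on retests at 20 µM and on dose response follow-up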
EBV gp42 block: Epstein-Barr virus gp42 inhibitors, primary screen, biochemical, uHTS, fluorescence polarization; Glycoprotein 42 (Epstein-Barr virus (strain AG876)), Q1HVG2; Fluorescence polarization binding assay, mP read-out; inhibition, % (tested at 21.74 µM); 0.42% of 220,000 active; AID 1085, 2008; in the data active = inhibition above about 50%
Target sequence (Q1HVG2 whole entry, looked up): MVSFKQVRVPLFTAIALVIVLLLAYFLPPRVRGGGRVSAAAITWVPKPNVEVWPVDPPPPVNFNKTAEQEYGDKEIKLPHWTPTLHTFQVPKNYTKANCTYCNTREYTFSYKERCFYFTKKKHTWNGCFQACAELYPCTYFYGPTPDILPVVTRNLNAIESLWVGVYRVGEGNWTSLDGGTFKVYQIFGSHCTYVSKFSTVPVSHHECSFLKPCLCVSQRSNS
eIF4E-4G inh: eIF4E–eIF4G protein interaction inhibitors, primary screen, biochemical, uHTS, TR-FRET, eIF4GI fragment; TR-FRET eIF4E-eIF4GI(517-606) binding, 2 h; Eukaryotic translation initiation factor 4E (Mus musculus) + Eukaryotic translation …; inhibition, % at 21.7 µM; 0.37% of 220,000 active;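 active = inhibition above about 30%, limit read from the data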;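 note: 0% = full FRET control wells and 100% = background wells lacking eIF4GI fragment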
eIF4H FP inh: human eIF4H binding inhibitors, primary screen, translation initiation inhibitor project, biochemical, uHTS, fluorescence polarization | Eukaryotic translation initiation factor 4H (Homo sapiens), Q15056 | eIF4H fluorescence polarization binding assay | inhibition, % at 35 µM | 0.94% of 290,000 active | AID 2012, 2009;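 note: calls also rest on retests at 20 µM and on dose response follow-up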
Numbers without * were called inactive. Unless noted, the rule behind the calls is not given here.

CS(=O)(=O)c1ccc(C(=O)N2CCc3ccccc3C2)cc1 was read as PABP1 MLLE inh 0, PABP polyA inh inactive, EBV gp42 block -13, eIF4E-4G inh -5 and eIF4H FP inh active.
For Cc1ccc(S(=O)(=O)N(C)C)cc1NC(=S)NNC(=O)C(N)=O the results were PABP1 MLLE inh -28, PABP polyA inh active, EBV gp42 block 1, eIF4E-4G inh -2 and eIF4H FP inh 9.
Screening Cc1nnc(NC(=O)CSc2cn(CCNC(=O)c3ccccc3)c3ccccc23)s1 returned PABP1 MLLE inh 20, PABP polyA inh inactive, EBV gp42 block 54*, eIF4E-4G inh -2 and eIF4H FP inh inconclusive.
For NC(=O)c1ccc(N=Nc2c(O)c3ccccc3[nH]c2=O)cc1 the results were PABP polyA inh inactive, EBV gp42 block 65*, eIF4E-4G inh 10 and eIF4H FP inh 31.
For CCCc1nc(NC(=O)c2ccccc2)nc(NC(=O)c2ccccc2)n1 the results were PABP1 MLLE inh -2, PABP polyA inh inactive, EBV gp42 block -3, eIF4E-4G inh 8 and eIF4H FP inh -1.
`CC(C(=O)c1ccc(Br)cc1)[n+]1cccc(NC(=O)c2ccccc2)c1` (configuration not stated) gave PABP1 MLLE inh 7, PABP polyA inh inactive, EBV gp42 block -2, eIF4E-4G inh 0 and eIF4H FP inh -12.
Screening CN1C(=O)SC(Nc2ccccc2C(=O)O)C1=O (configuration not stated) returned PABP1 MLLE inh 38*, PABP polyA inh inactive, EBV gp42 block -16, eIF4E-4G inh -5 and eIF4H FP inh 3.
`OCCCc1nc2n(n1)C(c1cccs1)C=C(c1ccccc1)N2` (configuration not stated) gave PABP polyA inh inconclusive, EBV gp42 block 142*, eIF4E-4G inh 6 and eIF4H FP inh inconclusive.
`Nn1c(SCc2ccccn2)nncc1=O` gave PABP1 MLLE inh -10, PABP polyA inh inactive, EBV gp42 block -5, eIF4E-4G inh -1 and eIF4H FP inh -4.
Screening CCC1=NN2C(=N)/C(=C\c3ccc(OCc4cc(=O)n5nc(CC)sc5n4)c(OC)c3)C(=O)N=C2S1 returned PABP1 MLLE inh -3, PABP polyA inh inactive, EBV gp42 block 63*, eIF4E-4G inh 21 and eIF4H FP inh 82.
Screening CCOC(=O)C1=CN(Cc2ccco2)S(=O)(=O)N(C)C1c1ccc(F)c(Cl)c1 (configuration not stated) returned PABP1 MLLE inh -11.
`Cc1ccc(CSC2=Nc3ccccc3C3=NC(CC(=O)NCc4ccco4)C(=O)N23)cc1` (configuration not stated) gave PABP1 MLLE inh -8, PABP polyA inh active, EBV gp42 block 5, eIF4E-4G inh 5 and eIF4H FP inh 51*.
For O=C(NCc1ccccc1Cl)c1ccc(CS(=O)Cc2ccc(Cl)cc2)o1 (configuration not stated) the results were PABP1 MLLE inh -4, PABP polyA inh inactive and eIF4H FP inh -8.
`Cc1ccc(NCC(=O)N=Nc2c(O)[nH]c3ccc([N+](=O)[O-])cc23)cc1` gave PABP polyA inh inactive, EBV gp42 block -23, eIF4E-4G inh -3 and eIF4H FP inh -1.
For CCCn1nc(C(=O)Nc2cccc(S(=O)(=O)N3CCOCC3)c2)c2ccccc2c1=O the results were PABP1 MLLE inh -27.
COc1cccc2cc(/C(=N/O)c3ccccc3)oc12 was read as PABP1 MLLE inh -3, PABP polyA inh inactive, EBV gp42 block -10, eIF4E-4G inh -2 and eIF4H FP inh 4.
`CS(=O)(=O)Nc1ccc(C(=O)N2CCc3ccccc3C2)cc1` gave PABP1 MLLE inh 2, PABP polyA inh inactive, EBV gp42 block -14, eIF4E-4G inh 0 and eIF4H FP inh 4.
Screening O=C(NCc1cccnc1)Nc1ccc(Cl)cc1Cl returned PABP1 MLLE inh -5, PABP polyA inh inactive and eIF4H FP inh -7.
For Cc1cccc(C(=O)NC(=S)Nc2ccc3[nH]c(=O)[nH]c3c2)c1 the results were PABP1 MLLE inh 12, PABP polyA inh inactive, EBV gp42 block -7, eIF4E-4G inh 0 and eIF4H FP inh -1.
`O=C(CC1CCCC1)Nc1cc(C(F)(F)F)ccc1-n1cncn1` gave PABP1 MLLE inh 0.
For COCCn1c(C)cc(C(=O)COc2ccc(C)nc2[N+](=O)[O-])c1C the results were PABP1 MLLE inh -15, PABP polyA inh inactive, EBV gp42 block -14, eIF4E-4G inh 2 and eIF4H FP inh 115*.
`COc1ccc(C(=O)N(C)CCOc2ccc(Cl)cc2)cc1S(=O)(=O)N1CCCC1` gave PABP1 MLLE inh -10.
`COc1ccccc1N1CCN(S(=O)(=O)Cc2ccccc2Cl)CC1` gave PABP1 MLLE inh -11, PABP polyA inh inactive, EBV gp42 block -13, eIF4E-4G inh 31* and eIF4H FP inh -2.
`COC(=O)C1=C(C)NC(=O)/C1=C\c1cc(C)n(-c2cc(C)cc(C)c2)c1C` gave PABP1 MLLE inh -5, PABP polyA inh active, EBV gp42 block 19, eIF4E-4G inh -16 and eIF4H FP inh 83*.
CN(C(=O)c1ccco1)c1nc2c(s1)CCCC2 was read as PABP1 MLLE inh -7, PABP polyA inh inactive, EBV gp42 block -14, eIF4E-4G inh 0 and eIF4H FP inh -3.
For Cc1cccc(OCCCC(=O)NC2CCCCC2)c1 the results were PABP1 MLLE inh 10, PABP polyA inh inactive and eIF4H FP inh 0.
`CC1=C(C(=O)Nc2ccccc2)C(c2ccco2)n2ncnc2N1` (configuration not stated) gave PABP1 MLLE inh -9, PABP polyA inh inactive, EBV gp42 block -12, eIF4E-4G inh -5 and eIF4H FP inh -5.
Screening CCCCCCNC(=O)N[C@@H](C(=O)NCCC[C@H]1CN2C(=NC[C@@H]2Cc2ccccc2)N1CCc1cccc(OC)c1)C(C)C returned PABP polyA inh inactive, EBV gp42 block -17, eIF4E-4G inh 41* and eIF4H FP inh -10.
Screening Cc1ccc(C)n1-c1nc(=S)[nH][nH]1 returned PABP1 MLLE inh 45*, PABP polyA inh inactive, EBV gp42 block -35, eIF4E-4G inh 6 and eIF4H FP inh 22.
O=C(NNC(=S)NC(=O)c1ccccc1[N+](=O)[O-])c1ccccc1O was read as PABP1 MLLE inh 16, PABP polyA inh inactive, EBV gp42 block 4, eIF4E-4G inh -4 and eIF4H FP inh 16.
For O=C(NC(=S)NCCO)c1cn(-c2ccccc2)nc1-c1ccccc1 the results were PABP1 MLLE inh 50*, PABP polyA inh inactive, EBV gp42 block 2, eIF4E-4G inh -1 and eIF4H FP inh -4.
For N=C(N)SCP(=O)(c1ccccc1)c1ccccc1 the results were PABP1 MLLE inh 38*, PABP polyA inh inactive, EBV gp42 block -12, eIF4E-4G inh -13 and eIF4H FP inh 6.
